Source: PubChem BioAssay
Shown are actives, neighbours in structure and some others; about 0.9% of the full set was active somewhere.
PPARg SRC2 recr = PPARgamma-driven SRC-2 recruitment agonism | PPARgamma LBD-SRC-2 recruitment, biochemical | activation, % at 8 µM | 200,000 compounds, 0.34% hits;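 also: 0% = vehicle and 100% = reference agonist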
PPARg SRC-3 ag = promotes SRC-3 coactivator recruitment by human PPARgamma; P37231; biochemical PPARgamma/SRC-3 coactivator recruitment assay; activation, % at 8 µM; 200,000 compounds, 0.26% hits; AID 731; in the data active = activation above about 23%;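 also: 0% = DMSO and 100% = reference agonist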
PPARg SRC-1 ag = PPARgamma-driven SRC-1 recruitment agonism; activation, % at 8 µM; 200,000 compounds, 0.41% hits; PPARgamma-SRC-1 coactivator recruitment biochemical assay; in the data active = activation above about 19%;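 also: 0% = DMSO and 100% = reference agonist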
TR-FRET SRC-2 ct = TR-FRET artefact, counter-screen to PPARgamma/SRC-2 agonist assay. 200,000 compounds, 0.4% hits. TR-FRET ratio at 8 µM. active compounds read high; in the data active = TR-FRET ratio above about 2000
SRC3 TRFRET art = flags TR-FRET format artefacts in PPARgamma SRC-3 recruitment agonist screen; TR-FRET artefact counter-screen, PPARgamma/SRC-3 format; active compounds read high; TR-FRET ratio at 8 µM; AID 1048; 99,000 compounds, 0.39% hits; in the data active = TR-FRET ratio above about 2000
SRC1 TRFRET art = flags TR-FRET format artefacts in PPARgamma SRC-1 recruitment agonist screen. TR-FRET detection artefact counter-screen, emission ratio; active compounds read high. TR-FRET ratio at 8 µM. 99,000 compounds, 0.34% hits; in the data active = TR-FRET ratio above about 2300
PPARg SRC2 conf = human PPARgamma SRC-2 recruitment agonism, confirmation | 790 compounds, 52% hits | activation, % at 8 µM | biochemical SRC-2 recruitment by PPARgamma | shares compounds with PPARg SRC-3 ag | AID 1297;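 also: 0% = vehicle alone and 100% = reference agonist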
PPARg SRC1 conf = human PPARgamma SRC-1 recruitment agonism, confirmation. shares compounds with PPARg SRC-3 ag. PPARgamma–SRC-1 coactivator recruitment biochemical assay. activation, % at 8 µM. 790 compounds, 43% hits; in the data active = activation above about 20%;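 also: 0% = vehicle wells and 100% = reference agonist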
PPARg SRC3 ag = human PPARgamma SRC-3 recruitment agonism, confirmation; shares compounds with PPARg SRC-3 ag; biochemical PPARgamma-SRC-3 coactivator recruitment, agonist mode; activation, % at 8 µM; 790 compounds, 29% hits; in the data active = activation above about 24%;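 also: 0% = vehicle wells and 100% = reference agonist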
Target sequence (P37231 whole entry, looked up): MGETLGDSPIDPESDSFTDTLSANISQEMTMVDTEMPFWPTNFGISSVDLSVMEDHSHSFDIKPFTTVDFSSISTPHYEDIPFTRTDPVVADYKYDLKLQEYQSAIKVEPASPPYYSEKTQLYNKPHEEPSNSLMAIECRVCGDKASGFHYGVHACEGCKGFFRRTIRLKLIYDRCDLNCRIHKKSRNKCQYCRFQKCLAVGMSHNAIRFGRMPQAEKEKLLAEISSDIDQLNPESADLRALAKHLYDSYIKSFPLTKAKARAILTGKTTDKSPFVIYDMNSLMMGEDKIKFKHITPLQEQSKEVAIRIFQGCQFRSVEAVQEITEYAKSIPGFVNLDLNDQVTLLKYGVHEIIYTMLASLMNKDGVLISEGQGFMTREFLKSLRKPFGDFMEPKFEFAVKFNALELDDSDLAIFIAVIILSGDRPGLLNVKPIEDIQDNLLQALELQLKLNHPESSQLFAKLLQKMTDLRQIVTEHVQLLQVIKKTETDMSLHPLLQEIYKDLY
Target sequence (Q9Y6Q9 whole entry, looked up): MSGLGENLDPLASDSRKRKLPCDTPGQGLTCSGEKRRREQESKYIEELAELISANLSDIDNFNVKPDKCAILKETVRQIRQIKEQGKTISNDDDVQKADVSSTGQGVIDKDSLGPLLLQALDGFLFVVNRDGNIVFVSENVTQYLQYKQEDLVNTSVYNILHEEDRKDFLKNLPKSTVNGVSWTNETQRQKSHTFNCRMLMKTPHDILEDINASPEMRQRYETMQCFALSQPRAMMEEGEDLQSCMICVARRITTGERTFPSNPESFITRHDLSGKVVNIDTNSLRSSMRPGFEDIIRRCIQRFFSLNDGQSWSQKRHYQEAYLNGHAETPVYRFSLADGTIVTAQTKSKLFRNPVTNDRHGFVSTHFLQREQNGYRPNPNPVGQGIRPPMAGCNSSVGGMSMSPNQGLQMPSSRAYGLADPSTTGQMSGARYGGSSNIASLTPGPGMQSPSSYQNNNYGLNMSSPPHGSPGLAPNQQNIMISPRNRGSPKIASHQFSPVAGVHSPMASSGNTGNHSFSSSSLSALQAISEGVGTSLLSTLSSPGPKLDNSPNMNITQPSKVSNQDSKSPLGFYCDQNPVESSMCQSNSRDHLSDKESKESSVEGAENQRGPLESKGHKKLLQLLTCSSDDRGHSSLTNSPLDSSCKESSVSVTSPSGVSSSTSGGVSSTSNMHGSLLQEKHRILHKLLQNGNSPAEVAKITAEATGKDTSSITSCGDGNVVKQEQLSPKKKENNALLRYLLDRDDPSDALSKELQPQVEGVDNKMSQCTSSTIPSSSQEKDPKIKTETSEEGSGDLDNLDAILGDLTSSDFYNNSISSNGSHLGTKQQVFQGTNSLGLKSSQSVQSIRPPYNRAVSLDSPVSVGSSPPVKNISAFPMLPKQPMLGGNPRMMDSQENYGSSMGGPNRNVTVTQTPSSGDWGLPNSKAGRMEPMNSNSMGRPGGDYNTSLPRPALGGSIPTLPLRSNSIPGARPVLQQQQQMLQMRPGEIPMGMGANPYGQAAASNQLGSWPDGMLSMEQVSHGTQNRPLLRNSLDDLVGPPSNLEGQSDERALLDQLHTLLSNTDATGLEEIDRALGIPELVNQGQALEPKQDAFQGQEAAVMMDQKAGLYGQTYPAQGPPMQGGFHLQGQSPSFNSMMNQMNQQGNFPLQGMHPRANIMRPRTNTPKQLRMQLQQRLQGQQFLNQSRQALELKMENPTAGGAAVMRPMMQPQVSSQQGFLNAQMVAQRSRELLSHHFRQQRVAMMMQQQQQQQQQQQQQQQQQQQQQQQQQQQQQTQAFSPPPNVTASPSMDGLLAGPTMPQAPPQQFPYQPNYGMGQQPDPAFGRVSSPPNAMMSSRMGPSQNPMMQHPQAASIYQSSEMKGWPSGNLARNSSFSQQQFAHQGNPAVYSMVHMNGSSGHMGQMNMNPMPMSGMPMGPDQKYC
Starred values were filed as active, the others as inactive; nt = no result shown. Rule as the data show it, unless noted: active = activation above about 22%; inactive = the rest.

SMILES | PPARg SRC2 recr | PPARg SRC-3 ag | PPARg SRC-1 ag | TR-FRET SRC-2 ct | SRC3 TRFRET art | SRC1 TRFRET art | PPARg SRC2 conf | PPARg SRC1 conf | PPARg SRC3 ag
Cc1cccc(N2C(S)=C(C#N)C(=O)NC2c2ccco2)c1 (configuration not stated) | 7.5 | 4.6 | 11.2 | 1620 | 1528 | 1809 | nt | nt | nt
CCn1c(=O)cc(SCC(=O)N2CCOCC2)c2ccccc21 | 54.7* | 81.8* | 45.3* | 2862* | nt | nt | 34.5* | 22.0* | 22.3
CCC(C)NC(=O)c1ccccc1-c1nc2ccccc2[nH]1 (configuration not stated) | 3.0 | 0.4 | 10.3 | 1746 | 1650 | 2054 | nt | nt | nt
O=C(CN(c1ccc(F)cc1)S(=O)(=O)c1ccccc1)NCCSC1CCCCC1 | -5.6 | -4.3 | -10.1 | 1531 | 1557 | 1587 | nt | nt | nt
COc1ccccc1OCC#CCNC1CCCCC1C (configuration not stated) | -3.0 | 1.0 | 2.7 | 1375 | 1542 | 1614 | nt | nt | nt
COCCCNc1nnc(Cc2ccccc2)c2ccccc12 | 3.1 | 2.4 | 6.3 | 1694 | 1742 | 1985 | nt | nt | nt
c1ccc2nc(-c3ccc(N4CCOCC4)cc3)ccc2c1 | 6.2 | 71.4* | 50.8* | 1544 | nt | nt | 7.8 | 6.6 | 5.7
O=C1NC(c2ccccc2)C(C(=O)c2cccs2)=C1O (configuration not stated) | 10.1 | 13.8 | 20.1* | 1704 | nt | nt | 10.3 | 7.8 | 7.4
CC[n+]1ccccc1/C=C/c1ccc(N(C)C)cc1 | 6.0 | 4.5 | -3.0 | 1570 | 1475 | 2025 | nt | nt | nt
COC(=O)c1sc(-c2ccccc2)cc1NC(=O)C1CC1 | 30.2* | 21.0 | 32.6* | 2243* | 2499* | 2544* | 32.0* | 21.1* | 17.6
CCC(=O)Nc1cccc(-c2nc3ccccc3c(=O)o2)c1 | -12.7 | 18.3 | 18.8* | 1739 | nt | nt | 4.5 | 13.8 | 14.9
CN(C)c1ccc(N2CN=C3SCC(=O)N3C2)cc1 | 64.1* | 86.4* | 50.5* | 2229* | nt | nt | 6.1 | 9.5 | 2.6
CCC(C)c1ccc(NC(=O)COc2c(F)c(F)c(C(F)(F)F)c(F)c2F)cc1 (configuration not stated) | -3.8 | 6.3 | -0.2 | 1717 | 1793 | 2084 | nt | nt | nt
CCOC(=O)c1cc(Br)c(=O)n2ccccc12 | 39.0* | 32.5* | 32.3* | 2044* | nt | nt | 17.0 | 15.7 | 11.8
Cc1cc(C)c(C(=O)CN2C(=O)NC3(CCCCCC3)C2=O)cc1C | 6.4 | 2.1 | 1.7 | 1633 | 1587 | 1734 | nt | nt | nt
O=C(NC(=S)NCc1cccnc1)c1cccc2ccccc12 | -7.7 | 2.0 | 7.4 | 1368 | 1468 | 1732 | nt | nt | nt
Nc1ccccc1-c1n[nH]c(=S)s1 | 54.5* | 42.7* | 53.7* | 3141* | 3076* | 3590* | 40.0* | 30.9* | 24.6*
CC(C)(C)[C@H]1C=C(C(=O)N2CCN(Cc3ccc4c(c3)OCO4)CC2)O[C@@H](OCc2ccc(CO)cc2)C1 | 1.8 | -2.5 | -1.2 | 1430 | 1713 | 1514 | nt | nt | nt
Nn1c(=O)c2ccccc2n2c(SCc3ccc(C(F)(F)F)cc3)nnc12 | 2.5 | -2.3 | -2.6 | 1529 | nt | nt | nt | nt | nt
N#C/C(=C\c1ccc(N2CCOCC2)o1)C(=O)NCC1CCCO1 (configuration not stated) | 13.6 | 4.0 | 20.5* | 2010* | 1833 | 2143 | 9.5 | 5.2 | 6.3
CCCC(=O)Nc1c2c(nc3ccccc13)N(c1ccccc1)CC2 | 61.4* | 46.1* | 46.1* | 3204* | 2855* | 2803* | 41.4* | 24.7* | 25.8*
CCCCCCCC(=O)N/N=C/c1cccnc1 | 5.5 | 9.5 | 20.3* | 1642 | nt | nt | 4.7 | 2.8 | 6.4
O=c1[nH]c2ccc(Cl)cc2c(-c2ccccc2)c1SC(=S)N1CCCCC1 | 22.9* | 15.7 | 1.5 | 1624 | nt | nt | 3.8 | 1.3 | 0.1
CN(C)c1oc(-c2ccccc2Cl)nc1P(=O)(c1ccccc1)c1ccccc1 | 5.5 | 2.3 | 6.7 | 1452 | nt | nt | nt | nt | nt
COc1ccc(-c2nc(-c3cccs3)c(-c3cccs3)[nH]2)cc1O | 89.5* | 90.3* | 63.0* | 3397* | nt | nt | 55.8* | 43.6* | 39.9*
SMILES | PPARg SRC2 recr | PPARg SRC-3 ag | PPARg SRC-1 ag | TR-FRET SRC-2 ct | SRC3 TRFRET art | SRC1 TRFRET art | PPARg SRC2 conf | PPARg SRC1 conf | PPARg SRC3 ag
Cc1ccccc1NC(=O)/C=C1\SC(=O)NC1=O | 4.4 | -0.3 | 7.9 | 1651 | 1653 | 1731 | nt | nt | nt
Cc1ccc(C(=O)C2CCN(CC(=O)N3CCN(c4ccc(F)cc4)CC3)CC2)cc1 | 1.4 | 3.8 | 3.3 | 1545 | 1421 | 1879 | nt | nt | nt
COC(=O)c1ccc(CSc2ncnc3c2oc2ccccc23)o1 | 28.6* | 50.4* | 56.4* | 1972* | nt | nt | 44.0* | 28.5* | 30.5*
O=C(CSc1ncnc2c1oc1ccccc12)N1CCCc2ccccc21 | 39.9* | 39.5* | 16.2 | 1981* | nt | nt | 30.9* | 24.0* | 19.1
CCc1nnc(NS(=O)(=O)c2ccc(N/C=C\C(=O)c3cccc4ccccc34)cc2)s1 | 23.8* | 48.0* | 23.2* | 1761 | 1728 | 1902 | 22.8* | 22.2* | 41.2*
O=C(C1=C[C@@H](C2CCCCC2)C[C@@H](OCc2ccc(CO)cc2)O1)N1CCN(Cc2ccccc2)CC1 | 3.7 | 1.6 | -6.5 | 1582 | 1598 | 1769 | nt | nt | nt
Cc1csc(SCC(=O)NC(C)c2ccccc2)n1 (configuration not stated) | -3.4 | 4.5 | 3.4 | 1431 | 1602 | 1841 | nt | nt | nt
CCC(C(=O)Nc1nnc(-c2ccco2)s1)c1ccccc1 (configuration not stated) | 14.8 | 27.3* | 26.4* | 1806 | nt | nt | 27.4* | 20.8* | 19.5
CCOC(=O)c1sc(=S)n(-c2ccccc2Cl)c1SC | 30.8* | 30.7* | 29.5* | 1889 | nt | nt | 40.4* | 35.9* | 28.7*
O=C1CSC2=NCN(c3ccc4c(c3)OCO4)CN12 | -8.0 | -5.3 | 1.9 | 1524 | nt | nt | nt | nt | nt
CCOC(=O)c1c(NC(=O)C(C)Sc2cccc[n+]2[O-])sc2c1CCN(Cc1ccccc1)C2 (configuration not stated) | 8.2 | 3.0 | 4.8 | 1644 | 1688 | 1633 | nt | nt | nt
CNC(=S)N1N=C(c2ccc(Br)cc2)CC1c1ccc(Br)cc1 (configuration not stated) | 28.4* | 50.8* | 30.0* | 3230* | nt | nt | 47.3* | 37.4* | 28.0*
CCC(/C=C1\Sc2ccc(OC)cc2N1CCO)=C\c1sc2ccc(OC)cc2[n+]1CCO | 19.0 | 19.3 | 23.1* | 1865 | 1991 | 2291 | 12.9 | 2.7 | 7.6
CCCOc1ccc(CNCCCOCC)cc1OC | -4.4 | 0.2 | 0.7 | 1583 | 1489 | 1975 | nt | nt | nt
